Compounds with a hit are over-represented: about 4.7% of the library has one in this group of screens.
D1 agonist: activates the human D1 dopamine receptor. HEK293 T-REx D1 cells, calcium flux, agonist mode. activation, % at 2 µM. 360,000 tested, 1% active
Target sequence (P21728 whole entry, looked up): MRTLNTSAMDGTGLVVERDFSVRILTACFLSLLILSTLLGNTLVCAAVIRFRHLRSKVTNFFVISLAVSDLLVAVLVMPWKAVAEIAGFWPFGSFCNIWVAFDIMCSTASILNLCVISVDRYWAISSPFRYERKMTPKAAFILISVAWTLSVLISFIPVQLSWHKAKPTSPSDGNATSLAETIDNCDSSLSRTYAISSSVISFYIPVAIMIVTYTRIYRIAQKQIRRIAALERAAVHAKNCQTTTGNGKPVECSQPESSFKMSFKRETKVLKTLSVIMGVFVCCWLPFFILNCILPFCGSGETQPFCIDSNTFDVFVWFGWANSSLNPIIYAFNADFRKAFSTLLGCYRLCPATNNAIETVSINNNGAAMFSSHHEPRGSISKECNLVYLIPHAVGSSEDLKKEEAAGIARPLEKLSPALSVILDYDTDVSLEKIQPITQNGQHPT
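Tetracycline-induced HEK293 TREx D1 cells, force-coupled to calcium signalling, were dye-loaded with a no-wash calcium kit. Compound was pin-added after a 10 s baseline. Fluorescence was read kinetically at 1 cycle/s for 180 s, with calcium rises flagged as agonism.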
TRHR PAM: TRH receptor (human) allosteric enhancement | P34981 | TRHR cells, fluo-8 calcium fluorescence, EC20 TRH enhancement | enhancement, % at 2 µM | 360,000 tested, 0.66% active | AID 493056; in the data active = enhancement above about 30%
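Enhancer read-out: after compound pinning and an initial kinetic agonist-mode read, an EC20 of TRH (10 nM final) was injected and fluo-8 calcium signal (Ex 480/Em 530) followed at 1 s/cycle for 100 cycles in TRHR-expressing cells.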
D1 potentiator: human D1 dopamine receptor positive modulation. P21728. HEK293 TREx D1 cells, calcium flux, dopamine EC20 potentiation. potentiation, % at 10 µM. 360,000 tested, 0.036% active. AID 504651; in the data active = potentiation above about 30%
D1 antag: antagonists of human D1 dopamine receptor; P21728; HEK293 TREx D1 cells, calcium flux, dopamine EC80; hits give low values; activity change, negative = inhibition, % at 10 µM; 360,000 tested, 3.2% active; AID 504652; in the data active = activity change below about -30%
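Calcium flux readout: force-coupled, inducible Hek293 Trex D1 line, cells induced overnight at 30 C with tetracycline, dye-loaded 30–90 min at RT. Antagonism scored against EC80 dopamine challenge given 180 s after compound.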
TRHR agonist: TRH receptor (human) agonism | P34981 | AID 493084 | activation, % at 2 µM | 360,000 tested, 0.18% active | TRHR cells, calcium flux fluo-8, FDSS agonist mode
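Agonist-mode FDSS calcium read (Ex 480/Em 530, 1 s cycles) in 1536-well TRHR cells with fluo-8 dye, after 10-cycle baseline and 23 nL compound addition; TRH at EC20 (10 nM final) added afterwards for the enhancer phase.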
Large screens that a line does not name were inactive; ! = not confirmed by another sample. Rule as the data show it, unless noted: active = activation above about 30%; inactive = the rest.

Cc1cccnc1NC(=O)Nc1cccc(Cl)c1	TRHR PAM 32.1
CC1OC23CCCCC2C(C#N)(C(=N)O3)C1(C#N)C#N (stereo not given)	D1 antag -43.3
Cc1ccc2oc(C(=O)N(Cc3cccc(F)c3)C3CCS(=O)(=O)C3)c(C)c2c1 (stereo not given)	none
COc1ccccc1N1CCN(c2ncnc3c2cnn3-c2cc(Cl)ccc2C)CC1	none
CC(C)Oc1ccc(C(=O)Nc2cc(S(=O)(=O)N3CCOCC3)ccc2N2CCOCC2)cc1	D1 antag -40
Cc1cccc(C(=O)NCC(=O)OC(C(=O)Nc2cc(C(F)(F)F)ccc2Cl)c2ccccc2)c1 (stereo not given)	D1 antag -30
CCCC(=O)N1CCN(c2nc3ccccc3s2)CC1	none
CC1(C)O[C@@H]2[C@H](O1)[C@@H](COS(=O)(=O)O)O[C@H]2n1cnc2c(N)ncnc21	D1 antag -31
Cc1cccc(OCC(=O)Nc2ccc3c4c(cccc24)CC3)c1C	D1 antag -46.7
Cc1cc(C)cc(C(=O)N(CCc2ccccc2)C2CC3CCC(C2)N3C)c1 (stereo not given)	D1 antag -31
COc1ccc(NS(=O)(=O)c2ccc(S(=O)(=O)N3CCOCC3)cc2)cc1	D1 agonist 34, D1 antag -33
COc1ccc(N=Nc2ccc(O)c3ncccc23)cc1	none
Cc1ccccc1C(=O)N/N=C/c1cccc2ccccc12	D1 antag -89
Cc1ccc(-c2cc(C(=O)N3CCCCCC3)no2)cc1	none
CCOc1ccccc1CNC(=O)C1CCN(C(=O)N2CC(CC)Oc3ccc(C)cc32)CC1 (stereo not given)	none
CCNc1nc(NCC)nc(Nn2cnnc2)n1	D1 antag -38
Cc1cccc(N2CCN(S(=O)(=O)c3ccc4c(c3)CC(=O)N4C)CC2)c1C	D1 antag -30!
CN(C)CCNc1nc(S(=O)(=O)c2ccccc2)c(Cl)s1	none
CN1N=C(/C=C/c2ccccc2)CCC1=O	none
O=C(O)c1ccccc1C(=O)c1cccc2ccccc12	D1 antag -37
Cc1ccc2c(C)c(C(=O)Nc3c(C)n(C)n(-c4ccccc4)c3=O)oc2c1C	D1 antag -37
CCOc1ccccc1-c1nnc(SCc2ccc(Cl)cc2)o1	D1 agonist 61.5
CC(=O)c1cccc(NC(=S)NC(=O)c2ccccc2Cl)c1	D1 antag -30.7
CCOc1ccc(Nc2c(S(=O)(=O)c3ccc(C)cc3)cnc3cc(OC)c(OC)cc23)cc1	none
COC(=O)c1ccccc1NC(=O)c1nc(S(=O)(=O)Cc2ccccc2F)ncc1Cl	none
CSc1nc(-c2ccco2)cc(C(F)(F)F)c1C#N	none
CCOc1ccc(S(=O)(=O)Nc2ccc(C(=O)NCC(c3ccco3)N3CCCCC3)cc2)cc1 (stereo not given)	D1 agonist 32.8
Cc1ccccc1NC(=O)c1ccc(NS(=O)(=O)c2cc(C(C)(C)C)cc(C)c2C)cc1	D1 antag -85
CCOc1ccc(OCCCCn2cnc3ccccc3c2=O)cc1	D1 antag -41.9
O=C(Nc1noc2ccccc12)c1cccc(F)c1	none
Cc1ccccc1-c1nnc(-c2ccc(Cl)cc2)o1	none
CC(=O)N1c2ccccc2C(=O)C1N1CCN(c2cccc(Cl)c2)CC1 (stereo not given)	none
CN1CCc2c(sc(NC(=O)c3ccc(S(=O)(=O)N4CCCCCC4)cc3)c2C(N)=O)C1	TRHR agonist 51
Cc1cc(C)cc(N2C(=O)CSC23C(=O)N(CC(=O)NC2CCCCC2)c2ccccc23)c1 (stereo not given)	none
Cc1ccnc(NS(=O)(=O)c2ccc(NC(=O)C3CC=CCC3C(=O)O)cc2)n1 (stereo not given)	D1 antag -89
CC1=C(C(=O)NCc2cccc(Cl)c2)C2(CCCCCC2)OC1=O	D1 antag -31
CCN(CC)S(=O)(=O)c1ccc2c(c1)N(CC(=O)N1CCN(c3cccc(Cl)c3)CC1)C(=O)CO2	none
COc1ccc(N(CC(=O)NCCc2ccccc2)S(=O)(=O)c2ccccc2)c(OC)c1	none
O=C(NCCc1ccccc1)/C(=C\c1cccc([N+](=O)[O-])c1)NC(=O)c1ccco1	D1 antag -34
Cc1cc(Cl)ccc1NC(=O)CCCn1nc(C)c2c(C)n(-c3ccccc3)nc2c1=O	D1 antag -31.6
Cc1ccc(NC(=O)Cn2c(-c3ccc4c(c3)OCO4)cn(-c3ccccc3)c2=O)cc1	none
COc1ccc(CNc2nc(-c3cccnc3)nn2S(C)(=O)=O)cc1	D1 antag -31
Cc1cc(NC(=O)CCSc2nc(-c3ccco3)cc(C(F)(F)F)n2)no1	D1 agonist 55
CCN(CCN(C)C)C(=O)Cn1ncc2c1-c1cc(C)ccc1OC2	D1 antag -33
O=C(CCn1c(=O)[nH]c2ccccc2c1=O)N1CCN(c2ccc(Cl)cc2)CC1	D1 antag -32
COC(=O)c1ccccc1NC(=O)CN1CCC(C(=O)c2ccc3c(c2)OCCO3)CC1	D1 antag -32
CC(C)Oc1ccccc1OCCCOc1cccc2cccnc12	D1 antag -48
CCC(=O)N1c2ccc(S(=O)(=O)CCC(=O)NCc3cccc(OC)c3)cc2CC1C (stereo not given)	none
Cc1ccc(C)n1C1CCS(=O)(=O)C1 (stereo not given)	none
COc1cc(CN(C(=O)c2ccc(Cl)cc2)C2CCS(=O)(=O)C2)cc(OC)c1OC (stereo not given)	none
O=C(CCCn1c(=O)[nH]c2ccsc2c1=O)N1CCN(c2cccc(C(F)(F)F)c2)CC1	none
Cc1ccc2nc(-c3c[nH]c4ccccc34)c(Nc3ccccc3C)n2c1	none
CCOC(=O)c1ccc(NC(=O)C2=C(C)C(=O)OC23CCCCCC3)cc1	none
CC(=O)Nc1ccc2nc3c(=O)n(C)c(=O)n(C)c3nc2c1	D1 agonist 34
CC1C/C(=C/c2ccncc2)C(=O)/C(=C/c2ccncc2)C1 (stereo not given)	D1 antag -31.5
COc1ccc(NC(=O)c2c(Nc3ccccc3)sc(C(=O)c3ccc(F)cc3)c2N)cc1	none

Source: PubChem BioAssay (National Center for Advancing Translational Sciences (NCATS))
